Experimental findings from the OligoGym collection are described below.
Further: reference of the scale not given here.

One assay concerns the target SDR9C7. Briefly: pooled miR-30 sensor sort-seq; sequence = guide strand. To be noted: shRNA.
On to TTAGGATGAAATCTGTCACAGG, for which the sensor-assay potency score (higher = more potent) is -0.552.

Regarding TTGATGACATCTCTGACTCTGG, the sensor-assay potency score (higher = more potent) was 0.0736.

In turn, TAGAGCTCACGCCTTATGCTGT showed a sensor-assay potency score (higher = more potent) of -0.719.

Take AACTTGTCAGTATAGATGCGGA: the sensor-assay potency score (higher = more potent) was -0.682.

Turning to TTCGCTCTTGGTGACATCCAGT, the sensor-assay potency score (higher = more potent) was -0.405.

TTATGTTTTTTAACTTGTCAGT gave a sensor-assay potency score (higher = more potent) of -0.963.

In turn, TTGTTCGCCCACTTTGTCCCTC gave a sensor-assay potency score (higher = more potent) of -0.717.

As to ATGCTGTTGATGACATCTCTGA, the sensor-assay potency score (higher = more potent) is -0.812.

As to TTGATGCTTTCGCTCTTGGTGA, the sensor-assay potency score (higher = more potent) was -1.21.

As for TAACTTGTCAGTATAGATGCGG, the sensor-assay potency score (higher = more potent) was -0.0735.

Sequence TTGCCGAGAATGGCTGTCCGAT had a sensor-assay potency score (higher = more potent) of -0.982.

Take TTGCAGTTCTTGAACCAGCGAT: the sensor-assay potency score (higher = more potent) is -0.518.

The next assay has as its target SEC11C. The assay is described as above. The settings on record: shRNA.
Take TCATGAACTTTGATTACTCTGT: the sensor-assay potency score (higher = more potent) turned out to be 0.434.

As to ATGAACTTTGATTACTCTGTGA, the sensor-assay potency score (higher = more potent) was -0.369.

As for TGAACTTTGATTACTCTGTGAA, the sensor-assay potency score (higher = more potent) came out at 0.177.

Sequence ATTATTATCTCCTTTAGTCAGA gave a sensor-assay potency score (higher = more potent) of -0.731.

Turning to TAAAACCTGGTAATAGAGCTGG, the sensor-assay potency score (higher = more potent) is -0.222.

ATCTTTTTCATGAACTTTGATT: the sensor-assay potency score (higher = more potent) is -1.19.

In turn, TGAACTATTGGAATGTCTCGTC had a sensor-assay potency score (higher = more potent) of 0.149.
